Screens deposited in PubChem by National Center for Advancing Translational Sciences (NCATS).
DT40 TDP1 CPT: growth inhibition of DT40 Tdp1-/-;hTDP1 cells with camptothecin (screen for TDP1 inhibitors) | chicken DT40 Tdp1-/-;hTDP1 cells + 20 nM CPT, ATP luminescence, 48 h | Potency, µM (series often up to 46.2 µM), hits mostly inhibitors | actives 12% (n = 420,000) | AID 686979; note: nearly all actives have a fitted effect of over 55% in size
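Chicken DT40 Tdp1-/- cells stably complemented with human TDP1 were seeded at 400 cells/well in medium containing 20 nM camptothecin, exposed to pin-transferred compounds, and grown at 37 °C for at least 48 hr. Viability was read as ATP luminescence.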
HT1080 IDH1KD tx: HT-1080 IDH1 knockdown cell toxicity (counter line); HT-1080 IDH1 knockdown viability, ATP luminescence, 48 h; Potency, µM (doses to about 46.1 µM), actives largely listed as cytotoxic; actives 2% (n = 360,000); AID 686971
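Using the IDH1-knockdown HT-1080 line run in the same batch and compound series as the NT line, viability after 48 h at 37 °C was determined by CellTiter-Glo luminescence and expressed as % activity.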
HT1080NT lethal: kills 2HG-producing HT-1080-NT fibrosarcoma cells. HT-1080-NT fibrosarcoma viability, CellTiter-Glo ATP luminescence, 48 h. Potency, µM (doses to about 46.1 µM), hits mostly cytotoxic. actives 1.6% (n = 360,000). AID 686970;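 note: NT is the 2HG producing partner of a matched IDH1 knockdown line; nearly all actives have a fitted effect of over 55% in size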
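HT-1080-NT; 750 cells/well; 5% FBS RPMI; 48 h compound, 37 degrees C; CellTiter-Glo luminescence; curve fitting and curve-class assignment.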
IL-1B inflam inh: inhibitors of inflammasome signaling (IL-1 beta secretion); THP-1 LPS/ATP IL-1B secretion, AlphaLISA, 16 h; active compounds read low; activity change, % at 57.5 µM; actives 4.7% (n = 360,000); AID 743279; in the data active = activity change below about -50%; inconclusive = mostly about -30% to -49%
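THP-1 cells pretreated 1 hr with compounds (up to 57.5 uM final), then stimulated with LPS (250 ng/mL final) plus ATP (1.25 mM final); secreted IL-1B measured by AlphaLISA after 16 hr, decreased signal indicating inhibition.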
ELG1 repair inh: inhibitors of ELG1-dependent DNA repair in HEK293T cells | HEK293T ELG1-luciferase reporter, luminescence, 16 h; DNA damage induced by 5-fluorouridine | Potency, µM (titrated, usually from 46.1 µM), most hits filed as inhibitors | actives 2.3% (n = 330,000) | AID 504467; note: nearly all actives have a fitted effect of over 55% in size
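Reporter activity after DNA damage by 5-fluorouridine is monitored. Compound-treated cells incubate 16 hr at 37 °C, then ONE-Glo is added for 30 min before luminescence reading.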
TDP1 cell noCPT: qHTS for Inhibitors of human tyrosyl-DNA phosphodiesterase 1 (TDP1): qHTS in cells in absence of CPT | Potency, µM (doses to about 46.2 µM), most hits filed as inhibitors | DT40 Tdp1-/- hTDP1 cells, no CPT, ATP luminescence, 48 h | AID 686978, 2013 | actives 15% (n = 420,000); note: nearly all actives have a fitted effect of over 55% in size
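Seeded 400 DT40-hTDP1 cells/well (vehicle DMSO, no 20 nM CPT); pinned compounds; ≥48 hr at 37 °C; CellTiter-Glo luminescence as viability measure.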
Hits are given with their value; 0 = inactive; ? = inconclusive; - = no result given; [ ] = another dose, or the depositor's remark. Hits are enriched below; roughly 19% of the tested compounds scored in any of these assays. Unless noted, calls come from the whole dose curve; as a rule, active = well fitted curve in the direction sought with a large enough effect; inconclusive = small, poorly fitted or top-dose-only effect, or another doubt; inactive = no such curve, though single readings can be large; an effect the other way counts as inactive or inconclusive.

SMILES	DT40 TDP1 CPT	HT1080 IDH1KD tx	HT1080NT lethal	IL-1B inflam inh	ELG1 repair inh	TDP1 cell noCPT
Cc1ccc(SCCC(=O)OC(C(=O)NC(N)=O)C(C)C)cc1 (stereo not given)	16µM	0	0	0	0	16µM
O=C(c1ccc(N2CCN(C(=O)c3ccccc3)CC2)cc1)c1cccc(F)c1	?	0	0	-77	?	16µM
Clc1nssc1=Nc1ccc(Br)cc1	10.3µM	?	16.4µM	-96.9	?	13µM
Cc1ccc(CN2C[C@H](Sc3ccccn3)C[C@H]2C(=O)Nc2ccc3sc(C)nc3c2)cc1	0[9.04 µM]	-	-	-	-	0
COc1ccc(CN2CC[C@H]3C=CC[C@@H](C(=O)NCCc4ccccc4)[C@H]3C2=O)cc1OC	14µM	0	0	0	-	?
O=C(CSCc1cnn(-c2ccccc2)c1-n1cccc1)N1CCN(Cc2ccccc2)CC1	?	0	0	0	?	13µM
CC1(C)CC(N2CCCCC2)=CC(=[N+]2CCCCC2)C1	0.15µM	?	4.1µM	-70	?	0.18µM
COC(=O)c1cc(O)cc(OC)c1Oc1cc(C)cc(O)c1C(=O)O	1.2µM	?	23µM	?	?	1µM
CC(=O)Nc1ccc(S(=O)(=O)NCCc2cn3ccsc3n2)cc1	0	-	-	-	-	0
COc1ccc(NS(=O)(=O)c2ccc(N3CCCC3)c(NC(=S)Nc3ccc(SC(F)F)cc3)c2)cc1	18.4µM	0	0	0	23.1µM	18.4µM
Cc1ccc(S(=O)(=O)N2CC=C(C(=O)NC3CC3)CC2)cc1	?	0	0	0	0	?
CCCCN(CCCC)C(=O)C1CCN(S(=O)(=O)c2cccc3nsnc23)CC1	16.4µM	-	-	-	-	25.9µM
COc1ccc(CN2C(=O)C(CC(=O)NCCN3CCOCC3)CC(C(=O)N3CCOCC3)=C2C)cc1 (stereo not given)	0	0	0	0	-	0
CN1C(C(=O)c2ccccc2)=C(N)c2ccccc2S1(=O)=O	0	0	0	0	?	0
COc1ccccc1-n1cc(-c2ccc(C)cc2)[nH]c1=S	3.7µM	?	10µM	0	?	4.1µM
CC1(C(=O)NCc2ccccc2)CN(S(C)(=O)=O)CC(=O)N1Cc1cccc(C(F)(F)F)c1 (stereo not given)	0	0	0	0	-	0
CCC1(O)CCCC2C3CCC4CC(=O)CCC4(C)C3C(=O)CC21C (stereo not given)	0	0	0	0	-	0
CCCC[C@@H]1CNCCN1CCCc1cc(OC)c(OC)c(OC)c1	0	0	0	0	?	0
COc1ccc(C)cc1NC(=O)CSc1nc2ccccc2nc1N1CCOCC1	?	-	-	-	-	23µM
COc1ccc(CN(C)CC2CCCN(CCc3ccc(Cl)cc3)C2)cc1OC (stereo not given)	?	16µM	29µM	-86	0	?
CC(C)(C)c1cc(C(=O)NNc2ccc(OC(F)(F)F)cc2)n(Cc2ccccc2)n1	0	7.3µM	?	-	0	?
COc1cccc(N2CCN(C(=O)CN(c3ccc(C)cc3)S(=O)(=O)c3c(C)n[nH]c3C)CC2)c1	0	0	0	0	?	?
NS(=O)(=O)c1cccc(NC(=O)COC(=O)Cc2ccc(S(=O)(=O)N3CCOCC3)s2)c1	0	0	0	0	-	0
CCOC(=O)C1=C(C(F)(F)F)Nc2ncnn2C1c1cc(OC)ccc1OC (stereo not given)	0	0	0	0	0	0
CCCc1cc(OC)c2c(c1)OCO2	0	-	-	-	-	0
SMILES	DT40 TDP1 CPT	HT1080 IDH1KD tx	HT1080NT lethal	IL-1B inflam inh	ELG1 repair inh	TDP1 cell noCPT
NC(=S)NCc1cccnc1	0	0	0	0	0	0
COc1ccc(CCc2ccc3cc(OC)ccc3n2)cc1	?	0	0	-54.9	-	?
CCOC(=O)[C@]12CCCC=C1N(CCC1=CCCCC1)C(=O)[C@H](CC(=O)NCCc1ccccc1OC)C2	13µM	?	0	0	-	13µM
O=c1[nH]c(=O)n(C2CC(O)C(CO)O2)cc1Br (stereo not given)	?	?	0	0	-	?
CCOC(=O)Cn1cc(C#N)c2cccc(CC)c21	0	0	0	0	0	0
CC1CCc2nc(NC(=O)CSc3nc4ccccc4o3)sc2C1 (stereo not given)	?	?	?	0	?	18µM
Cc1noc(C)c1CC(=O)NCC1Cc2cc(-c3cccc(OC(F)(F)F)c3)ccc2O1 (stereo not given)	?	-	-	-	-	10µM
COc1ccc(-c2noc(CNC(=O)c3ccoc3C)n2)cc1OC	0	0	0	0	0	0
CCOC(=O)N1CCN(S(=O)(=O)c2cc(OCC(=O)NC3CCCCC3)c(C)cc2Cl)CC1	0	0	0	0	18.4µM	0
CN1C(=O)N(CC(=O)N2CCN(S(=O)(=O)c3ccc(Cl)s3)CC2)C(=O)C12CCCCC2	?	0	0	0	0	0
Cc1cccc(C)c1-n1c(C)cc(/C=N/NC(N)=S)c1C	7.3µM	?	?	0	0	8.2µM
CC(C)(C)c1ccc(C(CC(=O)O)NC(=O)Cc2ccc(Cl)cc2)cc1 (stereo not given)	0	0	0	0	0	0
CCOC(=O)[C@]12CCCC=C1N(Cc1ccco1)C(=O)[C@H](CC(=O)N1CCOCC1)C2	0	0	0	0	-	0
CC(=O)c1cccc(OCc2cc(C(=O)N3CCC(N4CCCCC4)CC3)no2)c1	0	0	0	0	?	0
COc1ccc(OC)c(CN2CCOc3ccc(CN4CCC(O)(c5cccnc5)CC4)cc3C2)c1	0[9.04 µM]	-	-	-	-	?
COCc1c(C(=O)N2CCN(C3CCCC3)CC2)cnn1-c1nccc(-c2cccs2)n1	0[9.04 µM]	-	-	-	-	0
CCN1CCN(Cc2c(O)ccc3c(C)c(-c4ccccc4)c(=O)oc23)CC1	?	-	-	-	-	16µM
CCc1cc2c(cc3c(=O)n(CC(=O)N4CCCCC4)ncn32)s1	0	-	-	-	-	?
Cc1ccc(S(=O)(=O)NCc2ccc(N3CCN(C(=O)OC(C)(C)C)CC3)cc2)cc1	13µM	0	0	0	0	16µM
Cc1cc(C)cc(OCC(=O)Nc2nc3c(s2)CC(C(C)(C)C)CC3)c1 (stereo not given)	18.4µM	-	-	-	-	23.1µM
C(=C\c1ccnc2ccccc12)/c1ccc(N(Cc2ccccc2)Cc2ccccc2)cc1	12.6µM	-	-	-	-	12.6µM
COc1ccc(-c2nn(Cc3ccccc3)cc2C(=O)N2CCN(c3ncccn3)CC2)cc1	?	0	0	0	0	?
